Reference: PubChem BioAssay
Activity calls are given as the source filed them. Unless noted, no rule for the calls is given here.

Tests used:
[1] = test system: Wnt5a (protein binding on small-molecule microarray); experiment: small molecules binding Wnt5a protein – biophysical, small-molecule microarray, 635/667 nm fluorescence, primary screen (AID 1142); conditions: 635 nm fluorescence, higher = more signal;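 also: fluorescence read at 667 nm with signal to noise per printed feature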
[2] = ATP-based viability of Huh7 replicon cells – cell-based, CellTiter-Glo luminescence, basal, 48 h, cytotoxicity control for HCV replication inhibitor project, primary screen (AID 1143); conditions: higher = more signal, called active from +8 up or from −8 down;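 also: Huh7 hepatoma cells carrying a hepatitis C replication reporter with no stimulus; test concentration not given here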
[3] = Pseudomonas biofilm growth suppression – PAO1 strain, BacTiter-Glo luminescence, LB-PBS, primary screen (AID 1144); conditions: P. aeruginosa PAO1 biofilm, 12 h, higher = more signal
[4] = basal CRE-LacZ reporter activity in PC12 – cell-based, unstimulated, primary screen (AID 1145); conditions: no forskolin, luminescence, 4.5 h, higher = more signal, called active from +8 up or from −8 down
[5] = forskolin-driven CRE-LacZ activity in PC12 – cell-based, CRE-LacZ reporter, forskolin-stimulated, primary screen (AID 1146); conditions: luminescence, 4.5 h, higher = more signal, called active from +8 up or from −8 down;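 also: PC12 cells with 6xCRE LacZ reporter stimulated by forskolin 10 µM; beta-galactosidase reporter signal reflecting CREB driven transcription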
[6] = molecular target: Streptavidin (Streptomyces avidinii) (UniProt P22629); experiment: compounds binding control protein streptavidin – biophysical, small-molecule microarray, 635/667 nm fluorescence, artefact control for SMM compound annotation, primary screen (AID 1147); conditions: higher = more signal;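 also: signal reflects streptavidin binding to arrayed compounds as a control protein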
Streptavidin (Streptomyces avidinii), sequence (P22629 whole entry, looked up): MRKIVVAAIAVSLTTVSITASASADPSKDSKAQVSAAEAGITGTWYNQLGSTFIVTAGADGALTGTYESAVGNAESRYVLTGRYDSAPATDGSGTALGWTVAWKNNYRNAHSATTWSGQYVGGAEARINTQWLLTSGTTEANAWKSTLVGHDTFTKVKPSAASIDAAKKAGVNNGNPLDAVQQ

[7] = probe aInhba binding on compound microarray – biochemical, small-molecule microarray, 635/667 nm fluorescence, primary screen (AID 1148); conditions: higher = more signal;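 also: score merges 667nm spot fluorescence with signal-to-noise for antibody binding to printed compounds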
Torsin-1A (Homo sapiens) [8] = molecular target: Torsin-1A (Homo sapiens) (UniProt O14656); experiment: TOR1A wild-type binding on microarray – cell lysate, small-molecule microarray, lysate, 635/667 nm, primary screen (AID 1149); conditions: COS7 hTOR1A-WT lysate, 635 nm fluorescence, higher = more signal
Torsin-1A (Homo sapiens), sequence (O14656 whole entry, looked up): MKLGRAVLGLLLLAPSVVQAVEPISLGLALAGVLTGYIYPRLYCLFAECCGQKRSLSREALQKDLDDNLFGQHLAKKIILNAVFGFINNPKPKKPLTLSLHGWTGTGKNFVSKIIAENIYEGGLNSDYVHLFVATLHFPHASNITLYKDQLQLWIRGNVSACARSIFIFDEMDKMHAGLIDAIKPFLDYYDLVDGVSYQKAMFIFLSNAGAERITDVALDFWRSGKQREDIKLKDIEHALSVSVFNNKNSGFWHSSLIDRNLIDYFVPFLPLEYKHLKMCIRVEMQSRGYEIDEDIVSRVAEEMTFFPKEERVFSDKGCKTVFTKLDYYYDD

Torsin-1A (Homo sapiens) [9] = molecular target: Torsin-1A (Homo sapiens) (UniProt O14656); experiment: torsin A mutant lysate binding on microarrays – cell lysate, small-molecule microarray, COS7 lysate, 635/667 nm fluorescence, primary screen (AID 1150); conditions: COS7 hTOR1A mutant lysate, 635 nm fluorescence, higher = more signal;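 also: score pools 667 nm emission and signal to noise measuring lysate protein binding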
[10] = test system: Sonic hedgehog protein (Shh); experiment: Sonic hedgehog microarray binding compounds – biochemical, small-molecule microarray, 635/667 nm fluorescence, primary screen (AID 1151); conditions: 635 nm fluorescence, higher = more signal;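 also: Shh protein binding to compounds spotted on small-molecule microarray slides; score combines spot fluorescence intensity with signal-to-noise across triplicate slides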
[11] = optical density shifts of acrAB sulA E. coli – strain DRC41, OD650, 48 h, E. coli filamentation inducer project, primary screen (AID 1152); conditions: higher = more signal, called active from +8 up or from −8 down;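 also: E. coli MC1000 strain DRC41 lacking acrAB efflux pump and sulA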
[12] = probe aLefty1 binding on compound microarray – biochemical, small-molecule microarray, 635/667 nm fluorescence, primary screen (AID 1153); conditions: higher = more signal;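 also: score merges spot fluorescence with signal-to-noise ratio from the scanned slide images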
[13] = plasmodial surface anion channel blockers, osmotic lysis – cell-based, P. falciparum Indochina, OD700, 1 h, primary screen (AID 1154); conditions: P. falciparum Indochina infected RBC osmotic lysis, higher = more signal, called active from +8 up or from −8 down
[14] = plasmodial surface anion channel blockers, osmotic lysis – cell-based, P. falciparum Indochina, OD700, 2 h, primary screen (AID 1155);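 also: lysis reports solute entry through the parasite surface anion channel PSAC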; conditions: P. falciparum Indochina infected erythrocytes, higher = more signal, called active from +8 up or from −8 down
[15] = changes in parasitized red cell lysis, either direction – P. falciparum Indochina, OD700, 3 h, PSAC antagonist project, primary screen (AID 1156); conditions: P. falciparum-infected erythrocytes, osmotic lysis, higher = more signal, called active from +8 up or from −8 down
[16] = plasmodial surface anion channel blockers, osmotic lysis – cell-based, P. falciparum Indochina, OD700, 18 h, primary screen (AID 1157); conditions: P. falciparum Indochina infected erythrocytes, osmotic lysis OD700, 18 h; higher = more signal, called active from +8 up or from −8 down
[17] = S6 kinase pathway phospho-S6 level changes – cell-based, A549, cytoblot, luminescence, serum-stimulated, primary screen (AID 1158); conditions: 5 h, higher = more signal;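 also: serum-stimulated A549 lung adenocarcinoma cells; signal is phosphorylated S6 detected by cytoblot immunostaining with HRP secondary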
[18] = molecular target: NADPH oxidase 2 (Homo sapiens) (UniProt P04839); experiment: compounds shifting NOX2 Amplex Red fluorescence – cell-based, HEK293-NOX2, PMA-stimulated, NOX inhibitor project, primary screen (AID 1159); conditions: 45 min, higher = more signal, called active from +8 up or from −8 down; also: test concentration not given here
NADPH oxidase 2 (Homo sapiens), sequence (P04839 whole entry, looked up): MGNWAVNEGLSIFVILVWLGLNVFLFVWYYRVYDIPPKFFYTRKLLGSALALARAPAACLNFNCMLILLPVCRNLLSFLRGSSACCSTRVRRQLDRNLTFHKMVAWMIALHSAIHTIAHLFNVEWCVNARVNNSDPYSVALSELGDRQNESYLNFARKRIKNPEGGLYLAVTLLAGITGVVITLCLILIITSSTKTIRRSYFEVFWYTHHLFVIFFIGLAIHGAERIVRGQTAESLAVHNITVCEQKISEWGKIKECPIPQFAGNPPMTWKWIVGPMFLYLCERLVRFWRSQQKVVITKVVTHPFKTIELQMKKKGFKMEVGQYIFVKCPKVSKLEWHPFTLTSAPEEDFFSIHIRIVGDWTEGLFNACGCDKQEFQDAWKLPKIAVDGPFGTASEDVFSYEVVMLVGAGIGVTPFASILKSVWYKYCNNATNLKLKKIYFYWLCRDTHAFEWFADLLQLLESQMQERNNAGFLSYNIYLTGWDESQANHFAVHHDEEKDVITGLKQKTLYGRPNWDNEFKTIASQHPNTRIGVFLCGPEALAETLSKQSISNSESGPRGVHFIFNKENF

[19] = molecular target: NADPH oxidase 4 (Homo sapiens) (UniProt Q9NPH5); experiment: compounds shifting NOX4 Amplex Red fluorescence – cell-based, HEK293-NOX4, tetracycline-induced, NOX inhibitor project, primary screen (AID 1160); conditions: HEK293-NOX4, Amplex Red H2O2 fluorescence, 45 min; higher = more signal, called active from +8 up or from −8 down
NADPH oxidase 4 (Homo sapiens), sequence (Q9NPH5 whole entry, looked up): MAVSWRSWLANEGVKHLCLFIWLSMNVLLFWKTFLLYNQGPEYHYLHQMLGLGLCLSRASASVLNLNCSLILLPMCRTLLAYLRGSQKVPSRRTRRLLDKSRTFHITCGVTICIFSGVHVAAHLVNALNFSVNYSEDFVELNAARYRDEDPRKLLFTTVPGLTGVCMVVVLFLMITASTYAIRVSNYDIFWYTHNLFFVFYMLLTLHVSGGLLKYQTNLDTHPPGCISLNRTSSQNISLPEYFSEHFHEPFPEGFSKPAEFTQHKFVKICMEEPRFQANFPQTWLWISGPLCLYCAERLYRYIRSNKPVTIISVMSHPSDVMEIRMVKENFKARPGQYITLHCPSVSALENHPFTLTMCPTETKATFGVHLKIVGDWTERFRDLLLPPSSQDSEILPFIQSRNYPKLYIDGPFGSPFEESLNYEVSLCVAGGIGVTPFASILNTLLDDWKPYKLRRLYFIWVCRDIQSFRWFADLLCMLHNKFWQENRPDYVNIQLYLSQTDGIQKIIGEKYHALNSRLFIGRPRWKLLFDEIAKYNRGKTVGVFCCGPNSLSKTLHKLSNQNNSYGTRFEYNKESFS

[20] = molecular target: NADPH oxidase 5 (Homo sapiens) (UniProt Q96PH1); experiment: compounds shifting NOX5 Amplex Red fluorescence – cell-based, HEK293-NOX5, NOX inhibitor project, primary screen (AID 1161); conditions: HEK293-NOX5, ionomycin, 45 min, higher = more signal
NADPH oxidase 5 (Homo sapiens), sequence (Q96PH1 whole entry, looked up): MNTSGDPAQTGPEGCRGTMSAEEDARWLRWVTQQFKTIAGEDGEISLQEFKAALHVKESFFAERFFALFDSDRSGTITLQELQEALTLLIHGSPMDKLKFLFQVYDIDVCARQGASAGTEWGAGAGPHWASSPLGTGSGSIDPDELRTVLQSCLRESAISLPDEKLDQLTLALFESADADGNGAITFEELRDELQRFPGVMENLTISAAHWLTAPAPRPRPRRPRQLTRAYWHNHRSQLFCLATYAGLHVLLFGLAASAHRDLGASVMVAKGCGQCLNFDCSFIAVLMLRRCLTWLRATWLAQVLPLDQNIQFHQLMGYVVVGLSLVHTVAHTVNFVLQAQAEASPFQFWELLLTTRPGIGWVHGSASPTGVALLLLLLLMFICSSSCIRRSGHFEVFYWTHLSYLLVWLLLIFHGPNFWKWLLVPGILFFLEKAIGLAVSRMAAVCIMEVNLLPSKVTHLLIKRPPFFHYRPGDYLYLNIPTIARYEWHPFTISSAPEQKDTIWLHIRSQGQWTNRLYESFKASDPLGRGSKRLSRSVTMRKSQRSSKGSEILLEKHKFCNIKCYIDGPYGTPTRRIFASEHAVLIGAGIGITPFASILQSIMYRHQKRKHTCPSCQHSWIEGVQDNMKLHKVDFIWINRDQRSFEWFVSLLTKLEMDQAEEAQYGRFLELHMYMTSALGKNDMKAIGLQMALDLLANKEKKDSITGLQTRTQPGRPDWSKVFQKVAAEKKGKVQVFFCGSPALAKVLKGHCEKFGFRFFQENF

Compound | composite z-score [1] | z-score [2] | z-score [3] | z-score [4] | z-score [5] | composite z-score [6] | composite z-score [7] | composite z-score (Torsin-1A (Homo sapiens) [8]) | composite z-score (Torsin-1A (Homo sapiens) [9]) | composite z-score [10] | z-score [11] | composite z-score [12] | z-score [13] | z-score [14] | z-score [15] | z-score [16] | z-score [17] | z-score [18] | z-score [19] | z-score [20]
CC(CCN1CCc2nc(-c3ccccc3)c(-c3ccccc3)cc2C1)=NOC[C@@H](O)[C@H]1O[C@@H]2OC(C)(C)O[C@@H]2[C@H]1O | 0.19 | -0.875 (inactive) | 0.306 (inactive) | 2.25 (inactive) | -0.311 (inactive) | 0.687 | -0.0589 | 0.648 | 0.587 | 1.09 | 0.784 (inactive) | -0.0099 | 1.47 (inactive) | 0.239 (inactive) | 0.318 (inactive) | 0.244 (inactive) | -0.0979 | -5.63 (inactive) | -1.69 (inactive) | -4.61
Cc1cc2c(nc1C)CCCN2CC(O)CN1CCCc2nc(C)c(C)cc21 | 0.424 | 0.135 (inactive) | 0.051 (inactive) | -0.704 (inactive) | -0.875 (inactive) | 0.209 | 0.141 | 0.482 | 1.95 | 0.639 | -0.171 (inactive) | 0.547 | -0.274 (inactive) | 0.185 (inactive) | 0.249 (inactive) | -0.0697 (inactive) | -0.669 | 0.803 (inactive) | 0.628 (inactive) | -0.575
COC(=O)CC=C[C@@H](C)[C@@H](C=NO[C@H](C)c1cn([C@@H]2COC[C@H]2O)nn1)NS(=O)(=O)c1ccc(C)cc1 | -0.0155 | 0.23 (inactive) | -0.668 (inactive) | 1.08 (inactive) | -0.112 (inactive) | -0.262 | 0.0173 | 0.68 | 0.429 | 0.691 | 0.876 (inactive) | -0.274 | 1.43 (inactive) | 0.269 (inactive) | 0.785 (inactive) | 0.465 (inactive) | 0.459 | -0.283 (inactive) | 0.891 (inactive) | 0.309
COC(=O)CC=C[C@@H](C)[C@@H](C=NO[C@@H](C)c1cn([C@H](CO)Cc2ccccc2)nn1)NS(=O)(=O)c1ccc(C)cc1 | 0.062 | -0.35 (inactive) | 0.606 (inactive) | 3.99 (inactive) | -0.0697 (inactive) | 0.0525 | 0.0928 | 0.945 | 0.997 | 0.685 | 0.264 (inactive) | 0.196 | 0.507 (inactive) | -1.66 (inactive) | -0.598 (inactive) | -1.93 (inactive) | 1.85 | -0.575 (inactive) | 0.328 (inactive) | 0.17
COCOc1ccc(Br)cc1C(=O)[C@@H]1O[C@H]1c1cccc(OC)c1 | -0.202 | -1.97 (inactive) | 0.64 (inactive) | 1.2 (inactive) | -0.37 (inactive) | 0.015 | -0.149 | 0.736 | 0.437 | 0.349 | 0.467 (inactive) | -0.0662 | 5.75 (inactive) | 1.12 (inactive) | -0.23 (inactive) | 0.248 (inactive) | -0.291 | 1 (inactive) | -0.575 (inactive) | -1.92
O=C1[C@H]2[C@H]3[C@H](O)[C@H](O)CC(=NOC[C@@H](O)COCc4ccco4)[C@H]3CC[C@H]2C(=O)N1C[C@@H]1CCCO1 | 0.228 | 0.208 (inactive) | -0.136 (inactive) | 0.424 (inactive) | 0.261 (inactive) | -0.0239 | -0.111 | 3.31 | 2.75 | 0.793 | -0.362 (inactive) | -0.324 | 0.342 (inactive) | 0.276 (inactive) | -0.425 (inactive) | 0.33 (inactive) | -0.637 | 0.276 (inactive) | 0.557 (inactive) | -0.0426
CC(=O)OC[C@H]1OC(ON=CC[C@@H]2C=C[C@H](OC(C)=O)[C@@H](COC(C)=O)O2)[C@H](OC(C)=O)[C@@H](OC(C)=O)[C@@H]1OC(C)=O (stereo not given in full) | 0.066 | -0.697 (inactive) | -0.133 (inactive) | 0.327 (inactive) | 0.915 (inactive) | 0.559 | -0.126 | 0.37 | 0.877 | -0.499 | -0.0016 (inactive) | 0.315 | 0.202 (inactive) | 0.0995 (inactive) | 0.153 (inactive) | 0.22 (inactive) | -0.999 | 0.00176 (inactive) | 0.186 (inactive) | 0.0378
CO[C@@H]1COC(=O)[C@@H](C)NC(=O)CC=C[C@@H](C)[C@H](NS(=O)(=O)c2ccc(C)cc2)COC(=O)[C@H](C)NC(=O)CC=C[C@H]1C | -0.0222 | 0.806 (inactive) | 0.829 (inactive) | 0.881 (inactive) | -0.314 (inactive) | -0.967 | -0.218 | 1.31 | 0.584 | 1.33 | 0.69 (inactive) | -0.145 | 0.079 (inactive) | -0.121 (inactive) | -0.361 (inactive) | -0.0378 (inactive) | -0.363 | 0.931 (inactive) | 0.649 (inactive) | -0.165
C=CC[C@@H]1C=C[C@H](ON=C(C)CCN2CCc3nc(-c4ccccc4)c(-c4ccccc4)cc3C2)[C@@H](CO)O1 | 0.0399 | -0.648 (inactive) | -0.117 (inactive) | -0.0033 (inactive) | -1.03 (inactive) | 0.313 | -0.0719 | 0.593 | 0.415 | 1.12 | 0.418 (inactive) | 0.0446 | 4.53 (inactive) | 0.809 (inactive) | 0.85 (inactive) | 0.538 (inactive) | -0.0288 | -2.79 (inactive) | -0.835 (inactive) | -2.75
